# In paper PMC4552634, “A New Set of Chemical Starting Points with Plasmodium falciparum Transmission-Blocking Potential for Antimalarial Drug Discovery” (PLoS ONE, 2015):
# In all, about 13,000 compounds went through this assay and about 3,200 (25%) showed an effect of 50% or more. This is one part of the list.
# Test system: P. falciparum stage V gametocytes
# Parameters: BacTiter-Glo ATP luminescence viability of purified stage V gametocytes in 384-well plates, per cent inhibition versus DMSO
# Settings: 48 h, 5 µM; inhibitor
row,Structure (SMILES),% Inhibition
1,C(=Cc1ccccc1)C=NNc1ccnc2ccccc12 [TCMDC-142061],-65.55%
2,O=C(NCCN1CCCC1)c1cccc(Nc2nccc(Nc3ccc(Oc4ccccc4)cc3)n2)c1 [TCMDC-138602],-15.16%
3,Cc1cccc(C(=O)Nc2ccnc(N3CCC(N(C)Cc4cccc(O)c4)CC3)c2)c1 [TCMDC-134963],14.15%
4,Cc1cc2c(cc1C(F)(F)F)N(C(=O)Nc1ccc(OCCN(C)C)c(C(F)(F)F)c1)CC2 [TCMDC-139850],18.6%
5,c1cc2nc(CCCCCc3nc4ccc(C5=N[C@@H]6CCCC[C@@H]6N5)cc4[nH]3)[nH]c2cc1C1=N[C@@H]2CCCC[C@@H]2N1 [TCMDC-137237],-19.86%
6,COC(=O)CNC(c1ccccc1)c1cc(Br)ccc1NC(=O)c1ccccc1Br (stereo not drawn) [TCMDC-124194],56.77%
7,CCC(C)(C)c1ccc(OCCCC(=O)Nc2ccc(Cl)c([N+](=O)[O-])c2)c(C(C)(C)CC)c1 [TCMDC-125721],-38.1%
8,COc1cc2nc(NCCn3ccnc3C)nc(NCCc3ccccc3)c2cc1OC [TCMDC-135471],66.44%
9,O=C(/C=C/c1ccc(Cl)c(Cl)c1)NCCCCCN1CCC(NC(=O)NC2CCCC2)CC1 [TCMDC-135699],-68.94%
10,CN1CCN(c2ccc(-c3nc4c(C(N)=O)c(OCc5cc(Cl)cc(Cl)c5)ccc4[nH]3)cc2)CC1 [TCMDC-133563],101.6%
11,CN1CCC(NCc2cccc(-c3cccc(S(=O)(=O)NCc4ccccc4)c3)c2)CC1 [TCMDC-132377],104%
12,COc1cccc(NC(=O)c2ccc(NCCCN3CC(C)CC(C)C3)c([N+](=O)[O-])c2)c1 (stereo not shown) [TCMDC-125689],53.82%
13,Fc1ccccc1COc1ccc(Nc2ncnc3ccc(-c4nnc(C(F)(F)F)o4)cc23)cc1Cl [TCMDC-138161],24.13%
14,CCCNCc1ccc(-c2ccc(CN(CCOC)C(=O)CCc3ccc(OC)cc3)cc2)nc1 [TCMDC-141539],54.14%
15,CCOc1cc(C(=O)Nc2cccnc2)cc(Br)c1OCCC(C)C [TCMDC-123549],16.86%
16,CCCCC(=O)N(CCOC)Cc1ccc(-c2ccc(CNCCC)cn2)cc1 [TCMDC-141536],72.35%
17,CCCCCCCCc1c(C)[nH]c(C)c(C#N)c1=O [TCMDC-137431],44.76%
18,CCN(CC)CCCNc1ncc2c(-c3ccc(NC(=O)Nc4cc(C(F)(F)F)ccc4F)cc3)nn(C)c2n1 [TCMDC-141583],96.86%
19,CCc1c[nH]c2c(N3CCCCS3(=O)=O)cc(C(=O)N[C@@H](Cc3ccccc3)[C@H](O)CNCc3cccc(OC)c3)cc12 [TCMDC-134127],-6.303%
20,CC1(C)N=C(N)N=C(N)N1OCCCOc1cccc(C(=O)O)c1 [TCMDC-124025],22.26%
21,CS(=O)(=O)c1ccc(-c2cncc(Nc3cccc([N+](=O)[O-])c3)c2)cc1 [TCMDC-136669],44.65%
22,CC(C)CCN1CCC(Oc2ccc(NC(=O)c3ccc4ncccc4c3)cc2Cl)C1 (stereo not shown) [TCMDC-133982],6.933%

row,Structure (SMILES),% Inhibition
1,CN(C)CCNCc1ccc(-c2ccc3c(Nc4ccc(F)cc4Cl)ccnc3c2)o1 [TCMDC-138449],71.06%
2,COc1cccc(C(=O)C2CC2CN(C)CCC(O)c2ccc(Cl)c(Cl)c2)c1 (stereo not drawn) [TCMDC-136793],24.64%
3,Cc1cc(N[C@@H](Cc2ccccc2)C(=O)NCc2cccs2)nc(NCCc2cccnc2)n1 [TCMDC-134819],56.43%
4,O=C(Cc1ccccc1)NC(c1ccc(Cl)cc1)c1ccc2cccnc2c1O (stereo not drawn) [TCMDC-124427],70.3%
5,Cc1c(CNCCCNc2cc(=O)c3ccccc3[nH]2)sc(C(F)F)c1Br [TCMDC-141322],-67.17%
6,COc1cc(N(Cc2ccccc2C)S(=O)(=O)Cc2ccccc2[N+](=O)[O-])c(OC)cc1Cl [TCMDC-141749],44.47%
7,CN1CCCC(CN2CCN(Cc3ccc(-c4cccc(-c5nc6ccccc6[nH]5)c4)cc3)CC2)C1 (stereo not drawn) [TCMDC-133916],44.74%
8,CCOC(=O)C(C(C)=O)C(c1ccccc1)C(C(C)=O)C(=O)OCC (stereo not shown) [TCMDC-125515],28.08%
9,Cc1ccc2c(NN=CC=Cc3ccccc3)cc(C)nc2c1 [TCMDC-142075],-22.28%
10,CCCCCCNC(=O)C1Cc2c([nH]c3ccc(Br)cc23)C2(CCN(CCc3ccccc3)CC2)N1 (stereo not shown) [TCMDC-141182],-10.63%
11,Cc1[nH]c2cc(Cl)ccc2c1C1=CCN(CCCCC2(C)C(=O)Nc3c(F)cccc32)CC1 (stereo not shown) [TCMDC-140946],-93.15%
12,Fc1ccc2nc(-c3cccc(-c4ccc(CN5CCCCC5)cc4)c3)[nH]c2c1 [TCMDC-133887],2.75%
13,CC(=O)N1c2ccccc2C(C)=CC1(C)C [TCMDC-123928],-1.243%
14,Nc1nc(N)c2cc(C#Cc3ccc(-c4ccccc4)cc3)ccc2n1 [TCMDC-139006],-7.862%
15,O=C(Nc1ccncc1)c1cn(-c2ccccc2)nc1-c1cccs1 [TCMDC-125605],-55.62%
16,CCN(CC)CCN(Cc1ccc(-c2ccc(C(F)(F)F)cc2)cc1)C(=O)Cn1cc(Cc2cnn(C)c2)c(=O)nc1/C=C/c1cccc(F)c1F [TCMDC-140964],99.53%
17,O=S(=O)(Nc1ccc(CCN2CCC(N3CCCCC3)CC2)cc1)c1ccccc1C(F)(F)F [TCMDC-134080],79.99%
18,COC(=O)c1cccc(CNCc2ccc(-c3cccc(-c4nc5cccc(C)c5[nH]4)c3)cc2)c1.O=C(O)C(F)(F)F [TCMDC-132948],73.37%
19,COc1cccc(C(=O)Nc2ccc(Oc3ccc(Cl)cc3)cc2)c1 [TCMDC-123807],-8.512%
20,CC1(C)CCCC(=Cc2ccc(Br)cc2)C1(O)Cn1ccnc1 (stereo not shown) [TCMDC-125214],19.91%
21,Cc1cc(-c2cccc(CNC3CCCC3)c2)ccc1S(=O)(=O)NCCN1CCCC1 [TCMDC-132279],103.9%
22,COc1ccc(-c2ncnc(C(F)(F)F)c2-c2ccc(Cl)cc2)c(O)c1 [TCMDC-123728],11.32%

row,Structure (SMILES),% Inhibition
1,CC(C)c1sc(N2CCN(C)CC2)nc1C(=O)NCCc1ccc(Br)cc1 [TCMDC-134294],2.102%
2,COc1cc(Cc2cnc(N)nc2N)ccc1OCc1cccc(Oc2ccccc2)c1 [TCMDC-138681],-11.55%
3,O=S1(=O)NC2(CCN(CCc3ccc(Cl)cc3)CC2)Nc2cc(F)cc(F)c21 [TCMDC-124990],-19.76%
4,COc1cc(C(=O)Nc2nc3ccccc3[nH]2)ccc1OCC(=O)Nc1cccc(C(F)(F)F)c1 [TCMDC-125460],11.63%
5,CC(C)(CNC(=O)[C@H]1CCCCN1)c1nc(-c2ccc(Cl)c(O)c2)c(-c2ccncc2)[nH]1 [TCMDC-141070],-44.74%
6,COc1ccc(C=CC(=O)N2CCC(CN3CCC(c4c[nH]c5ccccc45)CC3)CC2)cc1OC [TCMDC-139944],-13.45%
7,COc1ccc2nccc([C@@H](O)CN3CCC(NCc4cc5cc(Cl)ccc5[nH]4)CC3)c2c1 [TCMDC-140697],66.18%
8,Fc1cc(Cl)ccc1Nc1ccnc(Nc2ccc3cn[nH]c3c2)n1 [TCMDC-138575],13.66%
9,Cc1nc(Nc2ccc(F)cc2)nc(N2CCc3ccccc3[C@@H]2C)c1C [TCMDC-141073],-42.65%
10,CC(C)Cc1ccc(N2CCN(CCCCNC(=O)c3ccc(NC(=O)c4cc(C(F)(F)F)cc(C(F)(F)F)c4)cc3)CC2)cc1 [TCMDC-138252],6.749%
11,CCNc1cc(C(=O)N[C@@H](Cc2ccccc2)[C@H](O)CNC2CCC(C)(C)CC2)cc(N2CCCCS2(=O)=O)c1 [TCMDC-135108],43.04%
12,CN(C)CCOc1ccc(-c2cc(-c3ccncc3)c(-c3ccc(Cl)c(O)c3)o2)cc1 [TCMDC-141227],36.77%
13,COc1ccc2c(CCNc3nc(SC)ncc3C(=O)NCCc3ccc(F)cc3)c[nH]c2c1 [TCMDC-136796],55%
14,COc1ccc(NC(=O)CSc2nc(-c3ccccc3Cl)ns2)cc1OC [TCMDC-125346],40.34%
15,CC(C)c1ccc2oc(-c3ccc(NC(=O)c4ccc([N+](=O)[O-])o4)cc3)nc2c1 [TCMDC-124010],79.92%
16,Cc1ccc(CN2CCN(c3cc4c(cc3Cl)CCN4C(=O)Cc3ccc(NC(=O)c4ccc(C(F)(F)F)cc4)cc3)CC2)cc1 [TCMDC-139509],28.44%
17,COc1cc(NC(=O)/C=C/c2cccc3cc[nH]c23)ccc1OCCN(C(C)C)C(C)C [TCMDC-139962],14.04%
18,Cc1cnc(Nc2cccnc2)nc1Nc1ccccc1C(=O)NC(C)C [TCMDC-134207],8.943%
19,CC(C)c1ccc(NC(=O)Nc2ccc(CCNCCCc3ccccc3)cc2)cc1 [TCMDC-140707],4.807%
20,CCC1(C)CC(CCNCc2ccccc2O)(c2ccccc2OC)CCO1 (stereo not shown) [TCMDC-125080],19.87%
